The results in this text go back to PubChem BioAssay (NCI).

Compounds without any hit were thinned out: in the full panel of roughly 83,000, 20% have a hit.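 Treatment: one concentration, 48 hours, 96-well format. Scoring: percent growth, with anything below 10 considered active.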 Unmarked numbers belong to inactive results. Active and inactive are the calls of the source.

What all share (test): NCI-60 one-dose screen, 48 h (100 = growth as untreated, 0 = no growth, -100 = all killed)
Test [1] concerns HCT-15 colon. To be noted: 10 µM unless noted.
The subject of test [2] is HT29 colon. To be noted: 10 µM unless noted.
The subject of test [3] is SNB-75 CNS. To be noted: 10 µM unless noted.
Test [4] has as its system SNB-19 CNS. To be noted: 10 µM unless noted.
Test [5] concerns U251 CNS. To be noted: 10 µM unless noted.
Test [6] has as its system PC-3 prostate. Conditions: 10 µM unless noted.
Test [7] deals with SK-MEL-5 melanoma. Conditions: 10 µM unless noted.
In test [8] the test system is UACC-62 melanoma. Conditions: 10 µM unless noted.
The subject of test [9] is LOX IMVI melanoma. Conditions: 10 µM unless noted.
Test [10] deals with SK-MEL-28 melanoma. To be noted: 10 µM unless noted.
The test system of test [11] is EKVX NSCLC. To be noted: 10 µM unless noted.
Test [12] deals with SN12C renal. To be noted: 10 µM unless noted.
The test system of test [13] is UO-31 renal. Conditions: 10 µM unless noted.
For test [14], the system named is TK-10 renal. To be noted: 10 µM unless noted.
Test [15] concerns ACHN renal. To be noted: 10 µM unless noted.
In test [16] the test system is CAKI-1 renal. To be noted: 10 µM.
The subject of test [17] is A498 renal. Conditions: 10 µM unless noted.
Test [18] concerns CCRF-CEM leukemia. To be noted: 10 µM unless noted.
Test [19] deals with SK-MEL-2 melanoma. Conditions: 10 µM unless noted.
In test [20] the test system is MOLT-4 leukemia. Conditions: 10 µM unless noted.

On to `Clc1ccccc1/C=C/c1nn2c(-c3ccncc3)nnc2s1`, for which the growth is 96.4% in [1]; 111% in test [2]; 105% in [3]; 99.6% in [4]; 106% in test [5]; 97.2% in test [6]. For the same compound, the growth is 99.3% in test [7]; 94.3% in [8]; 98.1% in [9]; 103% in test [10]; 94.2% in test [11]; 103% in [12]. For the same compound, the growth in [13] is 93.1%; in test [14], 126%; in test [15], 104%; in test [16] it was 87.9%; in [17], 95.2%; in [18], 97.6%.

As for `C=CCn1c(SCC(=O)Nc2cccc(C(=O)/C=C/c3cc(OC)c(OC)c(OC)c3)c2)nc2ccccc2c1=O`, the growth was 11.6% in test [1]; -23.4% (active) in [2]; 33.9% in test [3]; 53.8% in test [4]; 9.44% (active) in test [5]; 51.6% in test [6]. The growth in [7] is 82.5%; in test [8] it was 48.8%; in test [9], 10%; in test [10] it was 83.8%; in test [11], 78.2%; in test [12] it was 41%. Further, the growth in test [13] was 49%; in test [14], 112%; in [15], 45.7%; in test [16], 44.2%; in test [17] it was 75.6%; in test [18] it was 9.12% (active).

In the case of `COc1ccc([C@H]2[C@H](O)C(=O)N2c2cc(OC)c(OC)c(OC)c2)cc1Cl`, the growth in test [1] is 9.77% (active); in test [2] it was 1.45% (active); in test [3], 58.6%; in [4], 29.2%; in test [5] it was 1.42% (active); in [6], 12.6%. In addition, the growth was -12.5% (active) in test [7]; 31% in test [8]; 14.4% in [9]; 63.6% in [10]; 50.1% in test [11]; 22.2% in test [12]. Also, the growth in test [13] is 32.8%; in test [14], 85.4%; in test [15] it was 26.6%; in [16], 30.6%; in test [17] it was -17% (active); in test [18] it was 16.4%.

For `COc1ccc2c(ccn2C(=O)N2c3ccccc3Sc3ccccc32)c1`, the growth was 32.7% in [1]; -12.6% (active) in test [2]; -3.95% (active) in [3]; 30.8% in [4]; 27% in test [5]; 35.2% in [6]. The growth in test [7] was 24.5%; in test [8] it was 33.3%; in [9], 46.5%; in test [10] it was 66.4%; in [19], 4.71% (active); in [13] it was 55%. The growth is 65.1% in test [14]; 49.2% in test [15]; 30.9% in [16]; -8.02% (active) in test [17]; 18.7% in test [18]; 37.2% in test [20].

Take `COc1ccc(NC(=O)[C@H](C)N)cc1C(=O)Nc1cccc(-c2cc(=O)c3c(OC)c(OC)c(OC)cc3o2)c1`: the growth in [1] is 49.6%; in [2], 69.8%; in test [3] it was 84.5%; in test [4], 65.8%; in test [5] it was 56.3%; in test [6], 71.6%. Besides, the growth is 57.9% in test [7]; 63.5% in test [8]; 49.8% in [9]; 88.2% in test [10]; 81.3% in test [11]; 55.4% in [12]. Moreover, the growth is 29.7% in test [13]; 70.7% in test [14]; 54.2% in test [15]; 49% in test [16]; 50.9% in [17]; 51.4% in test [20].

As to `CN1CCN(c2ccc(C(=O)/C=C/c3ccc(Cl)c(C(F)(F)F)c3)cc2)CC1`, the growth in test [1] was 17%; in [2] it was 11.6%; in [3], 65.3%; in [4], 73.7%; in [5] it was 38.4%; in test [6], 43.4%. Moreover, the growth in test [7] was 74.3%; in test [8], 75.4%; in test [9] it was 12.8%; in test [10] it was 87.2%; in test [11], 70.2%; in test [12] it was 49.1%. For the same compound, the growth in test [13] is 50.5%; in test [14] it was 102%; in test [15] it was 65.7%; in [16], 64.1%; in test [17], 81.6%; in test [18], 11%. For the same compound, the growth in test [20] was 41.6%.

`CNC(=O)c1cc(Oc2ccc3nc(NC(=O)c4ccc(CN5CCCN(C)CC5)c(C(F)(F)F)c4)sc3c2)ccn1`: the growth was -21.4% (active) in test [1]; -75.5% (active) in test [2]; 47.5% in test [3]; 7.5% (active) in [4]; 1.82% (active) in [5]; 22.2% in [6]. Moreover, the growth was -59.9% (active) in test [7]; -7.16% (active) in test [8]; -81.9% (active) in [9]; -74% (active) in [10]; 40.1% in test [11]; 54.9% in [12]. In addition, the growth was 4.18% (active) in test [13]; 47.9% in test [14]; 4.16% (active) in test [15]; 14.6% in [16]; 66.2% in test [17]; 8.38% (active) in test [18]. For the same compound, the growth in test [20] is -35.2% (active).

Consider `C=CCn1c(SCC(=O)Nc2cccc(C(=O)/C=C/c3ccc(Cl)cc3)c2)nc2ccccc2c1=O`, for which the growth was 81.5% in [1]; 84.8% in test [2]; 72.2% in test [3]; 86.9% in test [4]; 90.7% in [5]; 89% in test [6]. The growth was 99.1% in test [7]; 72.2% in [8]; 77.9% in [9]; 93.3% in [10]; 99.5% in test [11]; 86.2% in [12]. Moreover, the growth in test [13] is 67.6%; in test [14], 96.4%; in [15], 90.6%; in test [16], 76.8%; in test [17], 78%; in test [18] it was 96.6%. Also, the growth in test [20] was 94%.

Take `CCOC(=O)c1c(Nc2ccccc2)nn2c(-c3ccc(Br)cc3)ccnc12`: the growth in test [1] was 66.4%; in [2], 76.7%; in [3], 65.2%; in test [4], 56.8%; in test [5], 66.3%; in test [6], 80.9%. Besides, the growth in test [7] was 81.2%; in test [8], 79.3%; in [9], 56.4%; in [10] it was 78.3%; in [11] it was 81.5%; in test [12], 68.3%. Moreover, the growth in test [13] was 65.1%; in test [14], 90.6%; in test [15], 34%; in [16], 57.6%; in test [18], 85.8%; in [20] it was 87.6%.

Take `Nc1n[nH]c2cccc(C#Cc3cccc(NC(=O)c4cccc(OC(F)(F)F)c4)c3)c12`: the growth in test [1] was 41.3%; in test [2], 36.1%; in [3], 47.7%; in test [4], 81.3%; in test [5] it was 59.3%; in test [6], 68.3%. Further, the growth in test [7] was 80.9%; in test [8], 30.1%; in test [9], 16.9%; in test [10], 30.3%; in [11], 91%; in test [12], 39.7%. Besides, the growth in [13] was 26.9%; in test [14], 97.1%; in test [15], 31.7%; in test [16], 48.3%; in [17] it was 56.4%; in [18] it was 76.2%. Moreover, in test [20], the growth was 35.4%.

For the compound `CS(=O)(=O)c1ccc2c(c1)c1c(n2Cc2ccc(Cl)cc2)CCCC1`, the growth was 54.9% in [1]; 75.5% in test [2]; 75.4% in [3]; 72.3% in [4]; 68.1% in test [5]; 51.9% in test [6]. Also, the growth is 82.4% in [7]; 43.2% in test [8]; 81.5% in test [9]; 87.2% in test [10]; 71.2% in test [11]; 73.6% in [12]. The growth in [13] was 55.1%; in [14], 89.3%; in test [15], 66.8%; in test [16], 54.4%; in [17] it was 74.3%; in [18], 81.9%. In addition, the growth in test [20] is 64.3%.

Consider `COc1cc(O)c2c(c1)/C=C/C[C@H](O)[C@H](O)C(=O)/C=C\C[C@H](C)OC2=O`, for which the growth is -47.5% (active) in [1]; 1.76% (active) in [2]; -2.99% (active) in test [3]; 52.3% in test [4]; 34.6% in test [5]; 42.6% in test [6]. The growth was -57.9% (active) in [7]; -16.3% (active) in test [8]; -42.7% (active) in test [9]; -3.57% (active) in [10]; 44.2% in [11]; 7.02% (active) in test [12]. The growth in [13] was 13.1%; in test [14], 34.7%; in [15], 6.98% (active); in test [16] it was 13.6%; in test [18], 8.51% (active); in test [20], 5.34% (active).

Regarding `COc1cc2oc(-c3cccc(NC(=O)c4cc(NC(=O)[C@H](C)N)ccc4Cl)c3)cc(=O)c2c(OC)c1OC`, the growth in test [1] is 79.8%; in test [2], 115%; in [3], 96.1%; in test [4], 88.8%; in [5] it was 95.3%; in [6] it was 81.2%. The growth in test [7] was 86%; in [8], 89.3%; in test [9] it was 80.9%; in test [10], 106%; in test [11] it was 90.7%; in test [12], 90.9%. The growth in [13] is 72.3%; in test [14], 99.8%; in test [15], 91.3%; in test [16], 85.3%; in test [17], 71.8%; in test [18], 71.7%. In addition, in test [20], the growth was 76.3%.

For the compound `COc1cc(OC)c(S(N)(=O)=O)cc1C(=O)/C=C/c1ccccc1`, the growth in [1] was 11.3%; in test [2], 25.3%; in test [3], 77.4%; in test [4] it was 47.5%; in test [5] it was 28.5%; in test [6], 32.9%. In addition, the growth in test [7] is 23.2%; in test [8], 42.8%; in [9], 3.55% (active); in [10], 58%; in [11], 77.2%; in test [12], 11.3%. Besides, the growth is 33.8% in test [13]; 19.9% in test [14]; 27.7% in [15]; 30.2% in [16]; 15.1% in test [18]; 29.2% in test [20].
